Hits are enriched below; roughly 2.8% of the tested compounds scored in any of these assays.
WRN inhibitor = inhibitors of human WRN helicase | AID 651768 | WRN helicase unwinding, fluorescent forked duplex, kinetic | 360,000 tested, 0.46% active | Potency, µM (titrated, usually from 114 µM), usual class: inhibitors; note: nearly all actives have a fitted effect of over 55% in size
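Fluorescence dequenching readout, ex 525 nm/em 598 nm, kinetic mode: forked duplex DNA (100 nM final) with adjacent fluorophore and quencher unwound by WRN (20 nM final) with 2 mM ATP. Compound preincubation 15 min, room temperature.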
Pol kappa inh = inhibitors of human DNA polymerase kappa. Q9UBT6. purified Pol kappa, fluorescent DNA synthesis assay, 10 min. 400,000 tested, 0.53% active. AID 588579. Potency, µM (highest dose often 107 µM), most hits filed as inhibitors
Target sequence (Q9UBT6 whole entry, looked up): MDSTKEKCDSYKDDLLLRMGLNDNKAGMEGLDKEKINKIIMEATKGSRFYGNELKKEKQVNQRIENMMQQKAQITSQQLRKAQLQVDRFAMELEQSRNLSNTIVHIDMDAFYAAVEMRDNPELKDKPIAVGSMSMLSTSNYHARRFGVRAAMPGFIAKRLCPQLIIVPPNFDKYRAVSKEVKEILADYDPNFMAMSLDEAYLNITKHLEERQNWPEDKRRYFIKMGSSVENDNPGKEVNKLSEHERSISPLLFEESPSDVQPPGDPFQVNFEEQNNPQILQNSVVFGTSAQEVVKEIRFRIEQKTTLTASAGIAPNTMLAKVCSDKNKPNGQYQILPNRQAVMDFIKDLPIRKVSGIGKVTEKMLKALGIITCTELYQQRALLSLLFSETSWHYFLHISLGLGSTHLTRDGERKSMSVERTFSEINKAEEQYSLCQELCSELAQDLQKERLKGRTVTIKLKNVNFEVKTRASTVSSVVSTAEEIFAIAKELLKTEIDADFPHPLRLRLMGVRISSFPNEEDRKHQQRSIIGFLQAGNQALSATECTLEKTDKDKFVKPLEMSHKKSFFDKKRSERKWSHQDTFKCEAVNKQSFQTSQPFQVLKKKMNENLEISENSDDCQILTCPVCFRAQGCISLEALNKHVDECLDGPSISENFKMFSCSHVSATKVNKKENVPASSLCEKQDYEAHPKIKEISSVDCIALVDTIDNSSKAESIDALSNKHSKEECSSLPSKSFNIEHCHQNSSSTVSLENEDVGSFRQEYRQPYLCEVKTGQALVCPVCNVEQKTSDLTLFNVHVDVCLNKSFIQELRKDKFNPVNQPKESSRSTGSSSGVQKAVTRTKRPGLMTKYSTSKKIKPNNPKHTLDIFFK
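10 nM Pol kappa was preincubated with compounds for 15 min at room temperature. Reaction started with 50 nM (final) substrate. Fluorescence read kinetically at 0 and 10 min.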
Pol iota inh = inhibitors of human DNA polymerase iota; Pol iota fluorescent replication assay, 10 min; 390,000 tested, 1% active; Potency, µM (highest dose often 115 µM), hits mostly inhibitors
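Pol iota at 10 nM preincubated 15 min with compounds at room temperature; reaction started with fluorescent substrate, 50 nM final. Fluorescence read kinetically at 0 and 10 min; buffer-only wells as negative control.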
POLB inh = DNA polymerase beta (human) inhibition | Pol beta primer extension/strand displacement, fluorescence kinetic | Potency, µM (highest dose often 114 µM), actives largely listed as inhibitors | P06746 | 340,000 tested, 1.3% active | AID 485314
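Preincubation: enzyme (10 nM) with compound, 15 min, RT. Reaction: substrate added to 50 nM final. Reads: 0 and 10 min. Analysis: normalized, Hill fit.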
PI5P4Ka inh = blocks human PI5P4K alpha kinase activity; P48426; PI5P4Kalpha enzyme, ADP-Glo luminescence, 60 min; hits give low values; max response, %; 330,000 tested, 1.2% active; AID 652105; active = max response of -50% or lower; inconclusive = between -30% and -50%; inactive = -30% or higher; note: value at the top dose of about 77 µM
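Human PI5P4Kalpha with substrate in 0.038 M HEPES pH 7.4, 0.28 mM EGTA, 0.1% CHAPS, 5% DMSO; reaction started with 5 microM ATP (final), 60 min at room temperature. ADP formed read by ADP-Glo luminescence.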
Pol eta inh = DNA polymerase eta (human) inhibition. recombinant Pol eta, fluorescent DNA replication assay. Potency, µM (series often up to 114 µM), actives largely listed as inhibitors. 390,000 tested, 1.2% active. AID 588591
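Fluorescent replication assay: 50 nM final substrate added after a 15 min room-temperature compound preincubation with 10 nM enzyme. Signal taken at 0 min and again at 10 min.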
Large screens that a line does not name were inactive; ! = repeats disagree. Unless noted, calls come from the whole dose curve; as a rule, active = well fitted curve in the direction sought with a large enough effect; inconclusive = small, poorly fitted or top-dose-only effect, or another doubt; inactive = no such curve, though single readings can be large; an effect the other way counts as inactive or inconclusive.

O=C(O)CC1CCC(=C(Cl)Cl)C1 (centres undefined)	Pol iota inh inconclusive, POLB inh inconclusive, Pol eta inh 50µM (no result: PI5P4Ka inh)
COCc1cc(CNC(=O)C2CCC(=O)N(Cc3cccc(OC)c3)C2)[nH]n1 (centres undefined)	none
COc1ccc(NC(=O)CN(C)CC(=O)Nc2cccc(F)c2)cc1S(=O)(=O)N1CCCCC1	WRN inhibitor 50.1µM (no result: POLB inh)
COc1ccc(NS(=O)(=O)c2ccc(OC)c(N(C)S(=O)(=O)c3ccc(Cl)cc3)c2)cc1	Pol iota inh 89µM (no result: PI5P4Ka inh)
COC(=O)\C(C(C)=O)=C(/C=C/C=C/N(C)C)N(C)C	Pol kappa inh inconclusive, Pol iota inh inconclusive, POLB inh 22µM, Pol eta inh 14µM
CC(C)CN(C)c1ccc(/C=C2\C=Cc3ccccc32)cc1	none (no result: WRN inhibitor, POLB inh, PI5P4Ka inh, Pol eta inh)
COc1ccc(CC(=O)n2[nH]c(=O)ccc2=O)cc1OC	WRN inhibitor 22µM, PI5P4Ka inh inconclusive
CC(=Cc1ccccc1)C=C1SC(=S)N(CCCC(=O)Nc2ccc(C(=O)O)c(O)c2)C1=O	WRN inhibitor inconclusive, PI5P4Ka inh -57 (no result: Pol kappa inh, Pol iota inh, POLB inh, Pol eta inh)
O=C(CSc1nc2scc(-c3ccco3)c2c(=O)n1-c1ccccc1)N1CCOCC1	none (no result: PI5P4Ka inh)
CCCc1cc(=O)oc2cc(OCC(=O)N3CCN(C(=O)C4COc5ccccc5O4)CC3)ccc12 (centres undefined)	none
CCOC(=O)C1=C(C)NC(=O)NC1c1ccc(Br)o1 (centres undefined)	none
Cc1oc2ccc(O)c(CN3CCN(C)CC3)c2c1C(=O)Nc1cccc(C(F)(F)F)c1	none (no result: WRN inhibitor, PI5P4Ka inh)
O=C(COC(=O)c1cccc(S(=O)(=O)N2CCc3ccccc3C2)c1)NCc1ccco1	POLB inh 17.8µM
O=C(Cc1c(F)cccc1Cl)Nc1cccc(S(=O)(=O)NC2=NCCCCC2)c1	none (no result: POLB inh)
CC1CN(c2ccc(Cl)cc2)c2nc3c(c(=O)n(CC(=O)O)c(=O)n3C)n2C1 (centres undefined)	none (no result: WRN inhibitor, PI5P4Ka inh)
COc1cc(C(c2c(C)[nH][nH]c2=O)c2c(C)[nH][nH]c2=O)cc(Cl)c1O	none
COc1ccc(OC)c2sc(NC(=O)c3cccc(N4C(=O)CCC4=O)c3)nc12	WRN inhibitor inconclusive, Pol iota inh 28µM, POLB inh inconclusive, Pol eta inh inconclusive
COc1ccc(C(=O)NCC(=O)OCC(=O)Nc2ncc(Cl)cc2Cl)cc1[N+](=O)[O-]	Pol eta inh 50µM (no result: POLB inh)
Cc1oc(C)c2c(=O)ccc3c(c12)OC(N)=C(C#N)C3c1ccc(F)cc1 (centres undefined)	Pol kappa inh inconclusive, Pol iota inh inconclusive, POLB inh 20µM, PI5P4Ka inh inconclusive, Pol eta inh inconclusive
Oc1ccc(Br)cc1C1C=C(c2ccc3c(c2)OCO3)NC(c2ccc(F)c(Br)c2)N1 (centres undefined)	Pol iota inh 12.6µM (no result: WRN inhibitor, POLB inh, PI5P4Ka inh, Pol eta inh)
O=C(O)c1cc([N+](=O)[O-])cc2c1nnn2O	Pol iota inh inconclusive, PI5P4Ka inh -67.4
O=C1c2cc(Br)ccc2N(Cc2ccc(Br)cc2)S(=O)(=O)C1c1cc(Cl)c(Cl)cc1[N+](=O)[O-] (centres undefined)	WRN inhibitor inconclusive, Pol kappa inh inconclusive, Pol iota inh inconclusive, PI5P4Ka inh -61, Pol eta inh 22µM (no result: POLB inh)
c1ccc(-c2ccccc2OCCOCCN2CCOCC2)cc1	POLB inh 50.1µM
Cc1cc(C)n(-c2nc(N(c3ccccc3)c3ccccc3)nc(-n3nc(C)cc3C)n2)n1	none (no result: PI5P4Ka inh)
Cn1c2ccccc2c(=O)c2ccc(-c3ccc4c(c3)OCO4)cc21	Pol iota inh inconclusive, Pol eta inh inconclusive
COCCOC(=O)C1=C(C)NC(=O)NC1c1ccco1 (centres undefined)	Pol iota inh 40µM, POLB inh inconclusive, Pol eta inh 79µM
Nc1ccc2c3c(cccc13)C(=O)N(c1ccccc1)C2=O	none
Cc1ccc(NCC(=O)c2ccccc2)cc1Cl	none (no result: PI5P4Ka inh)
Cc1cc2nn(-c3ccccc3)nc2cc1NC(=O)COc1ccc(Cl)cc1	none (no result: WRN inhibitor, PI5P4Ka inh)
O=C(NN1C(=O)/C(=C/c2cccs2)SC1=S)c1ccncc1	WRN inhibitor inconclusive
Cc1ccccc1/C=N/Nc1ccnc2cc(Cl)ccc12	POLB inh inconclusive, PI5P4Ka inh -75
O=C1C2C3C=CC(C3)C2C(=O)N1c1ncn[nH]1 (centres undefined)	Pol iota inh inconclusive, POLB inh 40µM, Pol eta inh inconclusive (no result: PI5P4Ka inh)
CN1C(=O)S/C(=C/c2cccn2-c2cccc(C(=O)O)c2)C1=O	Pol iota inh inconclusive, POLB inh inconclusive, Pol eta inh 50.1µM
CCOc1cccc(-c2c(C(=O)N/N=C/c3cccs3)nnn2-c2nonc2N)c1	Pol kappa inh inconclusive, Pol iota inh 79µM, POLB inh inconclusive, PI5P4Ka inh inconclusive
Cn1c(NN)nc2c1c(=O)n(Cc1ccccc1)c(=O)n2C	Pol iota inh inconclusive, POLB inh 40µM, PI5P4Ka inh -58, Pol eta inh inconclusive
CC(=O)Nc1nc(C)c(C(C)(C)C)s1	none
O=C(OCc1cc(=O)n2nc(C3CCCCC3)sc2n1)c1ccc(F)cc1	none (no result: WRN inhibitor, PI5P4Ka inh)
CCOc1cc(/C=C2\C(=O)N(c3ccc(C(N)=O)cc3)N=C2C)ccc1OC(=O)c1cccs1	WRN inhibitor inconclusive, Pol iota inh inconclusive, Pol eta inh 50.1µM
CCc1nc2ccc(C(=O)NCCc3ccc(OC)c(OC)c3)cc2nc1CC	POLB inh inconclusive
C#CCNC(=O)C[C@@H]1C[C@@]2(C(=O)OCC)CCCC=C2N(CCCCCCCC)C1=O	none (no result: Pol kappa inh, Pol iota inh, POLB inh, Pol eta inh)
Cc1cc(C)nc(N2CCCC(C(=O)NCC(c3ccccc3)c3ccccc3)C2)n1 (centres undefined)	POLB inh inconclusive
COc1cc(N)c2ncccc2c1Br	Pol iota inh 32µM (no result: POLB inh)
O=C(Cc1cccs1)N(c1ccccc1)C1C=CS(=O)(=O)C1 (centres undefined)	Pol iota inh 56.2µM, POLB inh inconclusive (no result: PI5P4Ka inh)
CCOC(=O)C1CCCN(C(=O)Cn2ncn3c(cc4sc(CC)cc43)c2=O)C1 (centres undefined)	none (no result: WRN inhibitor, PI5P4Ka inh)
CC(C)C(=O)Nc1cc2c3c(c1)CCC(=O)N3CCC2	Pol kappa inh inconclusive, Pol iota inh 35.5µM
O=C(COC(=O)c1ccc(Br)o1)NCc1ccc2c(c1)OCO2	none (no result: POLB inh)
Cc1ccc(S(=O)(=O)c2ccc([N+](=O)[O-])o2)cc1	WRN inhibitor 14µM, Pol iota inh 18µM (no result: POLB inh)

Bioassay records (PubChem)
